High-throughput results deposited in PubChem BioAssay by National Center for Advancing Translational Sciences (NCATS).
HT1080NT lethal – kills 2HG-producing HT-1080-NT fibrosarcoma cells; HT-1080-NT fibrosarcoma viability, CellTiter-Glo ATP luminescence, 48 h; Potency, µM (doses to about 46.1 µM), actives largely listed as cytotoxic; hit rate 1.6% among 360,000;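 further: NT is the 2HG producing partner of a matched IDH1 knockdown line; nearly all actives have a fitted effect of over 55% in size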
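Fibrosarcoma NT cells, 750 per well in 5% FBS RPMI, were exposed to compound for 48 hours. Viability: CellTiter-Glo luminescence.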
TGFb SMAD3 inh – inhibitors of TGF-b signaling; HepG2 CAGA-GFP TGF-b/SMAD3 reporter, GFP fluorescence, 18 h; TGF-beta stimulated, 500 pg/mL final; hit rate 1.2% among 410,000; Potency, µM (series often up to 46.1 µM), hits mostly inhibitors; AID 588855; further: nearly all actives have a fitted effect of over 65% in size
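Inhibition of TGF-beta-driven CAGA-GFP reporter expression in HEPG2 cells is measured by cellular GFP fluorescence after 18 h stimulation with 500 pg/mL recombinant TGF-beta in 1% FBS medium at 37 degrees C.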
HT1080 IDH1KD tx – kills HT-1080 cells with IDH1 knockdown. hit rate 2% among 360,000. AID 686971. HT-1080 IDH1 knockdown viability, ATP luminescence, 48 h. Potency, µM (top dose mostly 46.1 µM), actives largely listed as cytotoxic
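Using the IDH1-knockdown HT-1080 line run in the same batch and compound series as the NT line, viability after 48 h at 37 °C was determined by CellTiter-Glo luminescence and expressed as % activity.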
TDP1 cell noCPT – qHTS for Inhibitors of human tyrosyl-DNA phosphodiesterase 1 (TDP1): qHTS in cells in absence of CPT. hit rate 15% among 420,000. DT40 Tdp1-/- hTDP1 cells, no CPT, ATP luminescence, 48 h. Potency, µM (series often up to 46.2 µM), hits mostly inhibitors; further: nearly all actives have a fitted effect of over 55% in size
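Chicken DT40 Tdp1-/- cells stably complemented with human TDP1 were seeded at 400 cells/well with DMSO in place of 20 nM camptothecin. After compound pinning, cells grew at least 48 hr at 37 °C; viability read by CellTiter-Glo luminescence.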
HepG2 tox – HepG2 cytotoxicity, counter-screen for TGF-b inhibitors. HepG2 CAGA-GFP viability, ATP luminescence, 18 h. Potency, µM (top dose mostly 46.1 µM), most hits filed as cytotoxic. hit rate 0.76% among 410,000
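CellTiter-Glo luminescence gave cytotoxicity after 18 hours at 37 degrees C. The cells were HepG2 CAGA-GFP in 1% FBS DMEM, stimulated with 500 pg/mL TGF-beta after compound addition. %Activity was normalised to no-cell wells (complete cell-killing) and DMSO (no toxicity), and curves were fitted and classified.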
DT40 TDP1 CPT – DT40-hTDP1 cell growth loss with CPT; chicken DT40 Tdp1-/-;hTDP1 cells + 20 nM CPT, ATP luminescence, 48 h; Potency, µM (top dose mostly 46.2 µM), most hits filed as inhibitors; hit rate 12% among 420,000; AID 686979; further: nearly all actives have a fitted effect of over 55% in size
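Chicken DT40 Tdp1-/- cells complemented with human TDP1, 400 cells/well, exposed to compounds plus 20 nM camptothecin for at least 48 h at 37 C; viability read as ATP content by CellTiter-Glo luminescence.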
Hits are given with their value; . = inactive; ? = inconclusive; / = not tested or not shown; [ ] = dose if it differs, or a comment. Compounds with a hit are over-represented: about 17% of the library has one in this group of screens. The call rests on the fitted dose curve; in most records, active means well fitted curve in the direction sought with a large enough effect; inconclusive means small, poorly fitted or top-dose-only effect, or another doubt; inactive means no such curve, though single readings can be large; an effect the other way counts as inactive or inconclusive.

SMILES	HT1080NT lethal	TGFb SMAD3 inh	HT1080 IDH1KD tx	TDP1 cell noCPT	HepG2 tox	DT40 TDP1 CPT
O=C(CCN1CCOCC1)c1ccc(N2CCCCC2)cc1	.	14µM	.	4.1µM	.	1.6µM
COc1cc(C)c(CN2CCc3nnc(C(C)NC(=O)c4cc(F)ccc4F)n3CC2)cc1C (stereo not drawn)	/	/	/	.	/	.
O=C1CCN(Cc2ccccc2)S(=O)(=O)c2ccccc21	.	.	.	?	.	29.1µM
CC(C)C(=O)Nc1cc(S(=O)(=O)N2CCOCC2)ccc1N1CCCCC1	.	.	.	?	.	.
O=c1nc(N2CCCCC2)nc(Nc2ccccc2)[nH]1	.	.	.	.	.	?
CCOc1ccc(Cl)cc1S(=O)(=O)N1CCC(C(=O)NCc2ccncc2)CC1	.	.	.	.	.	.
COc1ccccc1CNC(=O)CCCC(=O)n1ncc2cc(C)ccc21	.	.	.	.	.	.
C/C(=N\N=C(N)N)c1ccc(Cl)cc1Cl	13µM	?	21µM	16µM	.	8.2µM
Cc1sc2cc3c(c(C(=O)c4ccccc4)[n+]2c1C)-c1cccc2cccc-3c12	8.2µM	?	8.2µM	1.3µM	.	1µM
CCCCCCCCCCCCCCCCCCNc1ccn(C2OC(COP(=O)(O)OCC3OC(n4cc(F)c(=O)[nH]c4=O)CC3O)C(O)C2O)c(=O)n1 (stereo not drawn)	?	?	10µM	0.041µM	.	0.13µM
Cn1c(=O)n(C)c2cc(/C=C3/SC(=O)N(CC(=O)N4CCOCC4)C3=O)ccc21	.	.	.	.	.	.
COc1ccc(N2CCN(C(=O)c3cc(NC(C)=O)c4c(c3)ncn4CCc3ccccn3)CC2)cc1	/	/	/	.	/	.
COc1ccc(-c2nc3ccccc3c(=O)n2CCOc2ccccc2C)cc1	.	.	.	18µM	.	?
CC/C(=C/c1sc2ccccc2[n+]1CC)SC	.	.	.	11.6µM	.	13µM
O=C(CSc1nc(-c2ccco2)cc(C(F)(F)F)n1)Nc1ccc(C(=O)N2CCCCC2)cc1	.	.	.	6.5µM	.	7.3µM
CCOc1ccc(S(=O)(=O)Nc2ccc3c(c2)N(C(C)=O)CCC3)cc1	/	.	/	18µM	.	?
CC(C)Cc1ccc(S(=O)(=O)N2CCC(c3ccncc3)CC2)cc1	/	?	/	7.31µM	.	9.2µM
CCOc1ccc(-c2noc(CCC(=O)NC3CCCCC3)n2)cc1OC	.	.	.	.	.	.
CCc1ccccc1NC(=O)c1cc(S(=O)(=O)N2CCc3ccccc32)cn1C	.	.	.	.	.	.
CS(=O)(=O)c1ccc(Cn2c3c(c4cc(F)cc(F)c42)CCC[C@H]3CC(=O)O)cc1	/	/	/	.	/	.
OC(CN1CCCCC1)Cn1c2ccccc2c2ccccc21 (stereo not drawn)	.	.	.	.	.	.
COc1ccc(NC(=O)Cn2ncc(Cl)c(Cl)c2=O)cc1S(=O)(=O)N1CCOCC1	.	?	21µM	10µM	.	12µM
Cc1ccc(C)c(N2CCN(S(=O)(=O)c3ccc4oc(=O)c5ncn(C)c5c4c3)CC2)c1	/	.	/	?	.	?
CC(C)c1ccc(NC(=O)c2cccc3c2C(=O)N(C2CCCCC2)C3)cc1	/	.	/	.	.	.
Cc1ccc(-c2cc3ncc(C(=O)c4cc([N+](=O)[O-])ccc4O)cn3n2)cc1	/	?	/	2.3µM	.	?
SMILES	HT1080NT lethal	TGFb SMAD3 inh	HT1080 IDH1KD tx	TDP1 cell noCPT	HepG2 tox	DT40 TDP1 CPT
O=C(NCCC(=O)N1CCC2(CC1)NCCc1[nH]cnc12)c1ccc(F)c(F)c1	.	.	.	.	.	.
O=C(C1CCN(S(=O)(=O)Cc2ccccc2)CC1)N1CCN(c2cccc(Cl)c2)CC1	/	.	/	?	.	.
Cc1c(C(C)C)c(=O)n(-c2ccc(S(=O)(=O)NC3CC3)cc2)n1C	.	.	.	10µM	.	.
Cc1ccc(Nc2nc3ccccc3s2)c(C)c1	.	.	.	?	.	?
COc1ccc(CCNC(=S)Nc2ccccc2)cc1	.	?	.	?	.	?
O=C(CCC1CCCC1)N[C@@H](Cc1ccc(O)cc1)C(=O)O	.	.	.	.	.	.
CN(C)S(=O)(=O)c1cccc(NC(=O)c2ccccc2OCc2ccc(F)cc2)c1	.	.	.	?	.	15µM
Cc1nc2ccccn2c1-c1ccnc(=S)[nH]1	.	.	.	23µM	.	5.8µM
CC(=O)N1CCc2c(sc3c2c(=O)n(Cc2ccccc2)c(=O)n3Cc2ccc(C)cc2)C1	/	?	/	.	.	.
O=C(CCCn1cncn1)N1CCCC(N2CCN(c3ccc(F)cc3)CC2)C1 (stereo not drawn)	.	.	.	.	.	.
Cc1ccc(C(Sc2ccccc2)C(Cn2cncn2)C(=O)c2ccccc2)cc1 (stereo not drawn)	?	.	?	23.1µM	.	?
